Screens as filed in PubChem.
Nrf2 inh = Nrf2 qHTS screen for inhibitors; A549 ARE-Fluc reporter, luciferase luminescence, 18-24 h; Potency, µM (top dose mostly 46 µM), without a hit: top-dose activity change, negative = inhibition, actives largely listed as inhibitors; hit rate 2.1% among 360,000; AID 504444, 2011; note: % is set by controls: 0 for no effect and ±100 for the full control effect; nearly all actives have a fitted effect of over 60% in size
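Concentration-response testing used A549 ARE_Fluc cells at 5000 cells/well. Following an 18-24 h compound incubation, viability was read by fluorescence (Ex 405/Em 525) and luciferase output by luminescence.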
IDH1 R132H inh = qHTS for Inhibitors of mutant isocitrate dehydrogenase 1 (IDH1): qHTS | Potency, µM (highest dose often 76.6 µM), without a hit: at the top dose activity change, negative = inhibition, actives largely listed as inhibitors | hit rate 0.093% among 390,000 | Isocitrate dehydrogenase [NADP] cytoplasmic (Homo sapiens), O75874 | IDH1-R132H enzyme, NADPH consumption, diaphorase/resazurin fluorescence; note: % is set by controls: 0 for no effect and ±100 for the full control effect; nearly all actives have a fitted effect of over 65% in size
Target sequence (O75874 whole entry R132H, stated change not applied): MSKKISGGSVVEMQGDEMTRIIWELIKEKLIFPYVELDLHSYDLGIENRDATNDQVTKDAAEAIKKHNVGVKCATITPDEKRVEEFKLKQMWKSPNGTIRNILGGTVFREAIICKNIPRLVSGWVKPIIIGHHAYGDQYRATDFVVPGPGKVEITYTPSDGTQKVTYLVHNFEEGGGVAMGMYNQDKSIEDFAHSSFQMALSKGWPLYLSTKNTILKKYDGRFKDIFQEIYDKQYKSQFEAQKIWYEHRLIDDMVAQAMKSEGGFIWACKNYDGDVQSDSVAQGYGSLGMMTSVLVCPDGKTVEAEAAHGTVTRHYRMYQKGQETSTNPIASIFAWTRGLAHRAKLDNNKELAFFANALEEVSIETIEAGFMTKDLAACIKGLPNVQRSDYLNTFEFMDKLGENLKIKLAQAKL
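IDH1-R132H (0.5 ug/mL) preincubated 30 min with compound, then NADPH (0.016 mM) and alpha-KG (2 mM) added; 80 min at RT, pH 7.5. Remaining NADPH coupled via diaphorase/resazurin to fluorescence (540/590 nm); concentration-response curves normalized to no-enzyme control.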
TrxR1 substrate = qHTS Assay for Substrates of Mammalian Selenoprotein Thioredoxin Reductase 1 (TrxR1): qHTS. Thioredoxin reductase 1, cytoplasmic (Rattus norvegicus), O89049. purified TrxR1 substrate turnover, NADPH consumption readout. Potency, µM (series often up to 114 µM), inactives show top-dose activity change, negative = substrate turnover. hit rate 0.01% among 390,000. AID 588456, 2011; note: % is set by controls: 0 for no effect and ±100 for the full control effect; nearly all actives have a fitted effect of over 50% in size
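Rat TrxR1, dispensed at 90 nM, was prereduced with 400 uM NADPH (final) for 5 min at ~22 deg C, then incubated with compound 15 min before 400 uM selenite. A first-read NADPH fluorescence drop versus no-compound background flagged substrates.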
Mito fusion yeast = qHTS Assay for Small Molecule Inhibitors of Mitochondrial Division or Activators of Mitochondrial Fusion; S. cerevisiae fusion-defective mutant growth rescue, CellTiterGlo 48 h; Potency, µM (titrated, usually from 46.1 µM), without a hit: top-dose growth rescue (activation), actives largely listed as activators; hit rate 0.23% among 320,000; AID 485298, 2010; note: % of control where 0% means no effect; nearly all actives have a fitted effect of over 45% in size
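Temperature-sensitive fusion-defective S. cerevisiae (e.g. fzo1-1, mgm1-5) were grown with compound in YPEG medium (3% ethanol, 3% glycerol) for 48 hours at 37C. Growth rescue was measured as viability by CellTiterGlo luminescence after 10 minutes at ambient.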
TrxR1 inh = qHTS Assay for Inhibitors of Mammalian Selenoprotein Thioredoxin Reductase 1 (TrxR1): qHTS | Thioredoxin reductase 1, cytoplasmic (Rattus norvegicus), O89049 | recombinant rTrxR1, NADPH fluorescence consumption, selenite substrate | Potency, µM (highest dose often 114 µM), for inactives: at the highest dose activity change, negative = inhibition, usual class: inhibitors | hit rate 1% among 390,000 | AID 588453, 2011; note: % is set by controls: 0 for no effect and ±100 for the full control effect; nearly all actives have a fitted effect of over 65% in size
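Rat TrxR1 (90 nM in the dispensed reagent) was pre-reduced with 400 uM NADPH for 5 min at room temperature, then incubated with compound for 15 min. After 400 uM selenite was added, NADPH fluorescence (Ex 340/Em 450 nm) was followed for 8 min.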
A549 viability = Nrf2 qHTS screen for inhibitors: counterscreen for cytotoxicity; A549 ARE-Fluc cells, CellTiter-Fluor viability, 18-24 h; Potency, µM (highest dose often 46 µM), without a hit: at the top dose activity change, negative = cytotoxicity, hits mostly inhibitors; hit rate 0.16% among 390,000; note: % is set by controls: 0 for no effect and ±100 for the full control effect
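A549 ARE_Fluc cells in 5% FBS OPTI-MEM were exposed to compounds in concentration-response for 18-24 h at 37 deg C. Viability was read by CellTiter-Fluor fluorescence (Ex 405/Em 525) after 30 min, before the luciferase read.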
The depositor's hits bear a star; ? = inconclusive; · = not tested or not shown; ! = a repeat was not active; [ ] = dose if it differs, or a comment. Hits are enriched below; roughly 3.1% of the tested compounds scored in any of these assays. Calls come from the whole dose curve; as a rule, active = well fitted curve in the direction sought with a large enough effect; inconclusive = small, poorly fitted or top-dose-only effect, or another doubt; inactive = no such curve, though single readings can be large; an effect the other way counts as inactive or inconclusive. Potency is the fitted concentration of half-maximal effect.

SMILES | Nrf2 inh | IDH1 R132H inh | TrxR1 substrate | Mito fusion yeast | TrxR1 inh | A549 viability
CCCC(=O)NC(=S)Nc1ccc(NC(=O)c2cccs2)cc1 | 6% | 2% | 8% | -4% | -10% | -3%
Cn1c2ccccc2c2nnc(SCCOc3ccccc3)nc21 | 5.2µM* | · | 6% | · | 11% | -10%
Cc1cccc2sc(NC(=O)C3CCN(S(=O)(=O)c4cc([N+](=O)[O-])ccc4Cl)CC3)nc12 | 12µM* | 0% | -8% | -3% | -34% | ?
O=C(C[n+]1cccc(Br)c1)c1ccc2c(c1)CCCC2 | · | · | 0% | · | -12% | ·
CC(Oc1ccc(F)cc1)C(=O)Nc1cc(S(=O)(=O)N2CCOCC2)ccc1N1CCCCC1 (stereo unspecified) | 21µM* | -6% | 3%[57.1 µM] | ? | 8%[57.1 µM] | ?
Cc1ccc(C(c2nnnn2Cc2ccccc2)N2CCN(Cc3ccncc3)CC2)cc1 (stereo unspecified) | 19% | · | 6% | · | 14% | 0%
COc1ccc(CCNc2oc(-c3ccc(OC)c(OC)c3)nc2C#N)cc1 | 23µM* | 5% | 179% | 2% | 64% | -9%
COc1ccccc1N(C)S(=O)(=O)c1ccc(C(=O)Nc2cccc(Br)c2)cc1 | 16µM* | -5% | 12%[57.1 µM] | · | 27%[57.1 µM] | -9%
O=C(N/N=C/c1cccc(C(F)(F)F)c1)c1cc2c(s1)-c1ccccc1CC2 | · | 1% | 40%[57.1 µM] | 2% | 9%[57.1 µM] | 12%
COc1cc2c(NC3CCN(C)CC3)nc(N3CCCN(C)CC3)nc2cc1OCCN(C)CCN(C)C | · | · | 87% | · | -25% | ·
Cc1ccc(NC(=O)NC(C)c2c(-n3cccc3)sc(C)c2C)cc1F (stereo unspecified) | 23µM* | · | 4% | · | 24% | ?
Nc1cc(-c2ccc(Br)cc2)nn1Cc1ccccc1 | 10µM* | 0% | -8% | 11% | 7%[57.1 µM] | -11%
Cc1nc2ccccc2n1CCOc1ccc(F)cc1 | 21µM* | 3% | -8% | -8% | -8% | 6%
C=C1CN(Cc2ccccc2)S(=O)(=O)c2ccccc21 | 1% | 6% | -1% | -2% | 28µM*! | 2%
Cc1ccc(-n2nc3c(=O)n(C(C)C(=O)NCCc4cccs4)nc(C)c3c2C)cc1 (stereo unspecified) | 12µM* | -3% | 2% | -26% | 31% | -12%
Cc1cc(C)cc(NC(=O)CCn2c(=O)c3cccn3c3ccccc32)c1 | 16µM* | 1% | -3% | -2% | 4% | -14%
COc1ccc(C(C)=O)cc1COC(=O)c1ccc2c(c1)OCCO2 | -3% | 0% | -4% | 3% | 56µM* | -9%
CCc1ccc(-n2c(=O)c3sc4ccccc4c3n(CC(=O)N(CC)Cc3ccccc3)c2=O)cc1 | 8% | 4% | 7% | · | 19% | -4%
Cc1ccc(NC(=S)NCc2ccccn2)cc1 | ? | 7% | 4% | -16% | 5% | 9%
COc1ccc(NC(=O)CSc2nc3ccccc3n2CC(=O)N2CCCC(C)C2)cc1 (stereo unspecified) | · | -15% | 7%[57.1 µM] | · | 12%[57.1 µM] | -14%
ClCc1cc2ccccc2nc1Cl | -1% | 1% | 7%[57.1 µM] | 9% | -60% | -8%
CCN(CCN(C)Cl)/[N+]([O-])=N/Oc1ccc([N+](=O)[O-])cc1[N+](=O)[O-] | · | · | -3% | · | 10µM* | ·
CCN(CC)c1ccc(S(=O)(=O)N2CCOCC2)cc1NC(=O)COC(=O)/C=C/c1ccccc1 | 3% | -9% | -11% | · | -4% | -1%
CCCn1nc(C(=O)Nc2ccc3nc(N4CCOCC4)sc3c2)ccc1=O | 21µM* | -3% | -5% | -2% | -5% | -14%
CSc1cccc(NS(=O)(=O)c2ccc3c(c2)oc(=O)n3C)c1 | 26µM* | -7% | -2% | 8% | 11%[57.1 µM] | -5%
SMILES | Nrf2 inh | IDH1 R132H inh | TrxR1 substrate | Mito fusion yeast | TrxR1 inh | A549 viability
Cc1cccc(Nc2nc(N)c([N+](=O)[O-])c(N3CC(C)CC(C)C3)n2)c1 (stereo unspecified) | 16µM* | ? | -10%[57.1 µM] | -23% | -11%[57.1 µM] | 21µM*
CCN(CC)CCNC(=O)C(=O)NCC(c1cccnc1)N1CCN(c2ccccc2)CC1 (stereo unspecified) | ? | 19% | 10%[11.4 µM] | · | -9% | -1%
Cc1ccc(NS(=O)(=O)c2cc3c(cc2F)NC(=O)CC3)cc1Cl | ? | · | · | · | · | -17%
Cc1ccc(N2CCN(C(=O)c3ccccc3NC(=O)/C=C\C(=O)O)CC2)cc1 | 5% | 1% | 1% | 0% | 50µM* | 0%
Cc1ccc(NC(=O)CSc2nc3ccc(NC(=O)c4ccco4)cc3s2)c(C)c1 | ? | 0% | 4% | · | 6% | -4%
O=c1c(C(c2ccccc2)c2c(O)nc3n(c2=O)CCCS3)c(O)nc2n1CCCS2 | -2% | 5% | 3% | 4% | ? | -4%
CCC(C(=O)NC1CCCCCC1)n1nc(C)c2c(C)n(-c3ccccc3)nc2c1=O (stereo unspecified) | 21% | 0% | -3% | 4% | 1% | 1%
Clc1ccc(/C=C/c2ccnc3ccccc23)cc1 | · | · | 22% | · | 9% | ·
CC1CN(c2ncnc3c2c(-c2ccccc2)cn3-c2ccc(F)cc2)CC(C)O1 (stereo unspecified) | 18µM* | -17% | 12%[57.1 µM] | 4% | 25%[57.1 µM] | ?
C=CCn1c(SCC(=O)Nc2sccc2C(N)=O)nc2ccccc2c1=O | 26µM* | 1% | -7% | 0% | -5% | -25%
COc1ccc(CCNC(=O)COc2ccc(S(=O)(=O)NC3CCCCC3)cc2Cl)cc1 | 21µM* | 4% | 41% | 3% | 55% | ?
Cc1ccc(NC(=O)CSc2ccccc2)cc1S(=O)(=O)N1CCCCC1 | 23µM* | 0% | -9% | 25% | 4% | -9%
CC[n+]1ccnc2ccccc21 | · | · | 5% | · | ? | ·
O=Cc1ccc(Oc2cc(-c3ccccc3)nc(-c3ccccc3)n2)cc1 | ? | 3% | 11% | 0% | 21% | 7%
